Experimental data from PubChem BioAssay AID1376 (SRMLSC, 2008).
The campaign covered roughly 220,000 compounds. About 530 (0.24%) were called active. The sample as a whole holds a higher share of actives than the screen did. Measured potencies and affinities stand elsewhere. A number with no mark means an inactive call. Rule as the data show it: active = inhibition above about 13%; inconclusive = no clear call, values can overlap the other calls; inactive = below that.

target: Bifunctional protein GlmU (Mycobacterium tuberculosis (strain ATCC 25618 / H37Rv)) (UniProt P9WMN3); experiment: inhibition of mycobacterial GlmU enzyme – biochemical, glucosamine-1-phosphate acetyltransferase (AID 1376);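 also: 0% = complete reaction with vehicle and 100% = reaction without substrate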; conditions: M. tuberculosis GlmU acetyltransferase enzyme assay; active compounds read high;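 tested at 30 µM in the primary screen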
Sequence (P9WMN3 whole entry, looked up): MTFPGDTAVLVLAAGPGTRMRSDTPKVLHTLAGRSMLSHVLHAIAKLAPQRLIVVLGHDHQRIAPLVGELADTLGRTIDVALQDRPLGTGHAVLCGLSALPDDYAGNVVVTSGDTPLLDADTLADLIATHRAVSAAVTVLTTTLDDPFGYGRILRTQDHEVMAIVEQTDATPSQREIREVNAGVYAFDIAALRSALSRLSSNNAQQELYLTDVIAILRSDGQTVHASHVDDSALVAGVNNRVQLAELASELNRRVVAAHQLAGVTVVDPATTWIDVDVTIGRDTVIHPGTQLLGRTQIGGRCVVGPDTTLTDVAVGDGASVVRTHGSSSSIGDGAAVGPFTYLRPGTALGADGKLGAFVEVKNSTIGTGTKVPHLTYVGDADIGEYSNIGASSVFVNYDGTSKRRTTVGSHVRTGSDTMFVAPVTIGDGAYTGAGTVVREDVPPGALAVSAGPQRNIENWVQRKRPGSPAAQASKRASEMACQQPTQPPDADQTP

Row | Compound | inhibition
1 | O=C(Nc1ccccc1)c1ccccc1N=Cc1ccccc1O | -2.01%
2 | S=c1[nH]nc(COc2ccc3ccccc3c2)o1 | 3.96%
3 | O=c1ccnc2n1COCS2 | -2.85%
4 | COC(=O)c1ccccc1NC(=O)CCS(=O)(=O)c1ccc(Br)s1 | 6.53%
5 | O=C1[C@H]2[C@H](C=CC[C@H]2C(=O)N2CCN(c3ccccc3)CC2)CCN1Cc1ccc(Cl)c(Cl)c1 | 0.58%
6 | Cc1cccc(Cn2cccc2/C=C2/C(=N)N3C=CSC3=NC2=O)c1 | -1.25%
7 | O=C(O)c1cccc2c1NC(c1cccc([N+](=O)[O-])c1)C1CC(Sc3ccccc3[N+](=O)[O-])C(Cl)C21 (centres undefined) | 7.9%
8 | Cc1ccccc1CSc1nnc(-c2ccco2)n1Cc1ccco1 | 1.77%
9 | COc1ccc2[nH]c3c(N4CCc5ccccc5C4)ncnc3c2c1 | 0.43%
10 | CCSc1nnc(NS(=O)(=O)c2ccc(C)cc2)s1 | -1.65%
11 | CC12CCC(C(=O)NCCc3ccccc3)(OC1=O)C2(C)C (centres undefined) | 0.84%
12 | Oc1cccc(C(=S)N2CCCCC2)c1 | -2.56%
13 | Cc1ccc2cc(CN(CCCN3CCOCC3)C(c3nnnn3Cc3ccco3)C(C)C)c(=O)[nH]c2c1C (centres undefined) | -1.48%
14 | CCc1cccc(C)c1NC(=S)N(CCN(C)C)C(C)c1ccco1 (centres undefined) | -1.5%
15 | COc1ccc(-c2noc(CSc3nc(-c4ccccc4)cc(=O)[nH]3)n2)cc1OC | 2.31%
16 | COc1ccc2cc3cc(C(=O)NCCCN4CCc5ccccc5C4)sc3nc2c1 | -12.5%
17 | CCc1ccc(NC(=O)CSCCN2C(=O)c3ccccc3C2=O)cc1 | -2.41%
18 | Cc1ccc(Nc2c(-c3ccc(N4CCOCC4)cc3)nc3cnccn23)cc1 | -2.79%
19 | CCn1c(SCC(=O)N2CCc3ccccc32)nnc1-c1c[nH]c2ccccc12 | 6.94%
20 | CC1=CC(C)(C)N(C)C(=O)N1c1ccc(Cl)cc1 | -0.04%

Row | Compound | inhibition
21 | O=C(/C=C\c1ccco1)Oc1cccc2cccnc12 | 0.86%
22 | Cc1cc(C)c(C#N)c(SCC(=O)c2cccs2)n1 | 3.22%
23 | Cc1ccc(N2C(=O)CS/C2=C(\C(Cl)=C(Cl)Cl)[N+](=O)[O-])cc1 | 12.9% (active)
24 | Cc1nc([N+](=O)[O-])cn1-c1nc2ccccn2c1[N+](=O)[O-] | -6.37%
25 | CCOc1ccc(Nc2nc3ccccc3c(=O)s2)cc1 | 13.8% (active)
26 | O=C(O)C1C2C=CC(C3CC23)C1C(=O)O (centres undefined) | 1.12%
27 | Nc1ccc(Nc2ccccc2)c(S(=O)(=O)O)c1 | 36.2% (active)
28 | CC1(C(=O)OCC(=O)Nc2ccc(C(N)=O)cc2)CC1(Cl)Cl (centres undefined) | -0.58%
29 | CCNc1nc(N2CCCCC2)nc(-n2nnc(C(=O)OCC)c2C)n1 | 13.5% (active)
30 | O=C1Nc2ccccc2/C1=N\N=C\c1ccc(O)c(O)c1 | 15% (active)
31 | CCC(=O)Nc1cccc(C2=NOC3(C2)C[C@@H](C(N)=O)N(C(=O)C(c2ccccc2)c2ccccc2)C3)c1 (some centres undefined) | 7.01%
32 | C#CCCOC(=O)N1C2=NC(C(=O)OC)=C(C(=O)OC)[C@@H]3N(CC=C)c4ccccc4[C@]23C[C@H]1C(=O)OC | -1.18%
33 | COc1cc(/C=N/NC(=O)c2cccc([N+](=O)[O-])c2)ccc1OCc1ccccc1 | 1.61%
34 | CCCCNC(=O)Nc1nc2ccccc2s1 | 5.87%
35 | COc1cc2nc(C3CCC3)n(NC(=O)C3CCC(OC)CC3)c(=O)c2cc1OC (centres undefined) | 0.09%
36 | O=C(N/N=C1/CCS(=O)(=O)c2ccc(F)cc21)c1ccccn1 | -0.55%
37 | Cn1cc(/C=N/NC(=O)c2ccc(C#N)cc2F)c2ccccc21 | 1.51%
38 | CN1CCN(C(=S)NC(=O)c2ccc(C(C)(C)C)cc2)CC1 | 0.68%
39 | NCCN1CCN(CCN)CC1 | -1.39%
40 | CC1=CC(=O)C(C(C)C)=C/C1=N/OS(=O)(=O)c1ccccc1 | 1.82%

Row | Compound | inhibition
41 | CCOC(=O)c1cnc(-n2nc(C)cc2C)nc1Oc1ccc(C(=O)OC)cc1 | -2.28%
42 | Cc1ccc(NC(=S)N2CCCCC2CO)cc1C (centres undefined) | -3.71%
43 | Cc1csc(OCc2ccc(C#N)cc2)n1 | 4.28%
44 | Cc1nnc(SCC(=O)N(C)CC(=O)Nc2ccc(F)cc2)n1Cc1ccccc1 | -4.08%
45 | Cc1cc(N2CCN(S(=O)(=O)c3ccccc3)CC2)c2ccccc2n1 | -2.32%
46 | Cc1ccc(C(OCCN(C)C)c2cccc(C(F)(F)F)c2)cc1 (centres undefined) | 2%
47 | O=C(O)/C=C/C(=O)Nc1ccc2nccnc2c1 | 0.78%
48 | Cc1cc(C)n2ncc(C(=O)Nc3ccc4c(c3)OCO4)c2n1 | 1.37%
49 | O=C(O)CCCN1C(=O)/C(=C\c2ccco2)SC1=S | 23.1%
50 | Cc1cc(NCC2CCCO2)n2c(nc3ccccc32)c1C#N (centres undefined) | 12.8% (active)
51 | CCOC(=O)C1CCN(c2nc(N)c3c(N)nc(SCC(=O)O)cc3c2C#N)CC1 | 14.2% (active)
52 | CCN(C(=O)c1cc2c(=O)[nH]c3ccc(C)cc3c2s1)c1cccc(C)c1 | 0.79%
53 | CCC(C)(NC(=O)Cc1c[nH]c2ccccc12)C(=O)NC1CCCCC1 (centres undefined) | 0.49%
54 | Cc1c(C(=O)O)cccc1-n1c(C)cc(/C=N/Nc2ccc([N+](=O)[O-])cn2)c1C | 3.53%
55 | O=C(/C=C/c1ccco1)Nc1cccnc1Cl | 0.97%
56 | Nc1ccc(Cc2ccc(N)c(O)c2)cc1O | 13.4% (active)
57 | COc1ccc(C(=O)Nc2ccc([N+](=O)[O-])cn2)c(OC)c1 | 0.14%
58 | Cc1cc([N+](=O)[O-])nn1CCCC(=O)Nc1c(C)n(C)n(-c2ccccc2)c1=O | -7.37%
59 | Nc1c(C(=O)Nc2ccccc2)sc2nc3c(c(-c4ccco4)c12)CCC3 | -1.21%
